What all share (assay type): functional
In test [1] the test system is Plasmodium falciparum. The test can be described thus: GSK_TCMDC: Inhibition of Plasmodium falciparum 3D7 in whole red blood cells, using parasite LDH activity as an index of growth. Test compounds present at 2uM.
In test [2] the test system is Plasmodium falciparum. The experiment in a line: GSK_TCMDC: Inhibition of Plasmodium falciparum Dd2 in whole red blood cells, using parasite LDH activity as an index of growth. Test compounds present at 2uM.
The subject of another test is HepG2. The test can be described thus: GSK_TCMDC: Percent inhibition of human HepG2 cell line. Test compounds present at 10uM.

For the molecule `O=C(NCCN1CCCCC1)N1CCCN(c2ncnc3cc(-c4ccccc4)sc23)CC1.O=C(O)C(F)(F)F`, the Inhibition (in general, the percentage by which the read-out fell short of the control) in the test on Plasmodium falciparum [1] was 89%; in the test with Plasmodium falciparum [2], 80%; in the test with HepG2, 2%.

Regarding `Br.CCCOc1ccc(CCCON2C(N)=NC(N)=NC2(C)C)cc1`, the results for the Inhibition in the test with Plasmodium falciparum [1], in the test with Plasmodium falciparum [2] and in the test on HepG2 were 95%, 94% and 65%, respectively.

With `CS(=O)(=O)CCNCc1cccc(-c2cc3c(Nc4ccc(OCc5ccccc5)cc4)ncnc3cn2)c1.Cl`, the Inhibition in the test on Plasmodium falciparum [1] came out at 100%; in the test with Plasmodium falciparum [2] it was 26%; in the test with HepG2, 3%.

As to `CCCCCCN1CCC(NCc2ccc(C)cc2)CC1.O=C(O)C(F)(F)F`, the Inhibition turned out to be 93% with Plasmodium falciparum [1], 4% in the test with Plasmodium falciparum [2] and 16% with HepG2.

As to `Cc1c(Cc2ccc(F)cc2)c(Cl)nc2nc(N)nc(N)c12`, the figures for the Inhibition in the test with Plasmodium falciparum [1], in the test with Plasmodium falciparum [2] and in the test with HepG2 were 92%, 1% and 66%, respectively.

Take `Cl.N=C(Cc1ccc(Cl)cc1)NCCN1CCCCCC1`: the Inhibition in the test with Plasmodium falciparum [1] is recorded as 93%; in the test with Plasmodium falciparum [2], 94%; with HepG2, 0%.

As to `Fc1ccc2[nH]c3c(NCCN4CCCCC4)ncnc3c2c1`, the figures for the Inhibition in the test with Plasmodium falciparum [1], with Plasmodium falciparum [2] and with HepG2 were 99%, 44% and 24%, respectively.

Regarding `CN(C)c1ccc(-c2ccc(C(=O)NC3CCN(Cc4ccc5c(c4)OCCO5)CC3)s2)cc1.O=C(O)C(F)(F)F`, the Inhibition in the test on Plasmodium falciparum [1] is 100%; in the test with Plasmodium falciparum [2], 73%; in the test with HepG2, 36%.

With `O=C(O)C(F)(F)F.c1cc(-c2ccc(CNCCCn3ccnc3)cc2)cc(-c2nc3ccccc3[nH]2)c1`, the Inhibition in the test with Plasmodium falciparum [1] is 100%; with Plasmodium falciparum [2], 100%; in the test with HepG2, 17%.

For the molecule `CCCC[C@@H](C(=O)NCCc1ccc(Cl)cc1)N1C(=O)CCC1C(=O)Nc1ccc(Cl)c(Cl)c1` (stereo partly drawn), the Inhibition in the test with Plasmodium falciparum [1] worked out at 95%; with Plasmodium falciparum [2] it was 2%; in the test on HepG2, 4%.

In the case of `CC(=O)Nc1ccc(C2NC(=O)NC(c3ccccc3)=C2c2nc3ccccc3s2)cc1` (stereo not drawn), the Inhibition in the test with Plasmodium falciparum [1] amounted to 93%; in the test on Plasmodium falciparum [2], 96%; in the test with HepG2, 0%.

Consider `CCCC(=O)NC(c1ccc(C)cc1)c1ccc2cccnc2c1O` (stereo not drawn), for which the Inhibition in the test on Plasmodium falciparum [1] turned out to be 88%; with Plasmodium falciparum [2], 45%; in the test on HepG2, 52%.

Turning to `Cc1cccc2nc(-c3ccc(-c4cccc(CNCc5ccccc5)c4)s3)[nH]c12.O=C(O)C(F)(F)F`, the Inhibition is given as 99% in the test with Plasmodium falciparum [1], 50% in the test with Plasmodium falciparum [2] and 3% in the test on HepG2.

Regarding `O=C(Cc1ccccc1)NC1CCN(c2ccnc3cc(Cl)ccc23)C1.O=C(O)C(F)(F)F` (stereo not drawn), the Inhibition with Plasmodium falciparum [1] amounted to 100%; in the test on Plasmodium falciparum [2] it was 78%; in the test on HepG2, 6%.

As to `Cl.O=C(/C=C/c1ccc(Cl)cc1)Nc1ccc2nc(CN3CCCC3)ccc2c1`, the Inhibition is on record as 85% with Plasmodium falciparum [1], 30% in the test on Plasmodium falciparum [2] and 47% in the test with HepG2.

With `O=C(O)C(F)(F)F.O=S(=O)(NCCN1CCCC1)c1ccc(-c2ccc(CNCc3ccsc3)cc2)cc1`, the values for the Inhibition in the test on Plasmodium falciparum [1], in the test with Plasmodium falciparum [2] and with HepG2 were 95%, 36% and 44%, respectively.

For `Cc1nc(N)nc(N)c1CCCOc1cccc(Cl)c1`, the Inhibition in the test with Plasmodium falciparum [1] is recorded as 96%; in the test on Plasmodium falciparum [2], 0%; with HepG2, 16%.

Consider `COc1cc(-c2nc3ccc(N4CCN(C)CC4)cc3[nH]2)cc(OC)c1OC`, for which the Inhibition is listed as 87% with Plasmodium falciparum [1], 15% in the test on Plasmodium falciparum [2] and 6% in the test on HepG2.

Take `Cc1cc(N(C)CCCN(C)C)nc(Nc2ccc(Cl)cc2)n1`: the Inhibition was determined as 100% with Plasmodium falciparum [1], 79% in the test on Plasmodium falciparum [2] and 7% with HepG2.

Consider `CC(C)(C)c1cc(C(=O)N2CCN(c3ncccc3C(F)(F)F)CC2)n(Cc2ccccc2)n1`, for which the Inhibition turned out to be 100% in the test on Plasmodium falciparum [1], 99% in the test with Plasmodium falciparum [2] and 0% in the test on HepG2.

On to `CNC(=O)c1ccccc1Nc1nc(Nc2cccc(CS(C)(=O)=O)c2)ncc1C.O=CO`, for which the results for the Inhibition in the test on Plasmodium falciparum [1], in the test on Plasmodium falciparum [2] and in the test with HepG2 were 97%, 95% and 74%, respectively.

Consider `CC(O)C1CCCCN1C(=O)c1cccc(-c2cccc(-c3nc4ccccc4[nH]3)c2)c1` (stereo not drawn), for which the results for the Inhibition in the test with Plasmodium falciparum [1], with Plasmodium falciparum [2] and in the test on HepG2 were 99%, 76% and 20%, respectively.

Turning to `COc1ccc(NC(=O)/C=C/c2ccccc2Cl)cc1OCCN1CCC(N2CCCC2)CC1.O=C(O)C(=O)O`, the Inhibition in the test on Plasmodium falciparum [1] was 100%; in the test with Plasmodium falciparum [2] it was 23%; in the test with HepG2, 22%.

As to `O=C(NCc1cccnc1)C(c1cc2ccccc2o1)N1CCN(C(c2ccccc2)c2ccccc2)CC1` (stereo not drawn), the Inhibition stood at 95% in the test with Plasmodium falciparum [1], 81% in the test with Plasmodium falciparum [2] and 12% in the test on HepG2.

For the molecule `Cc1cccc2nc(-c3ccc(-c4cccc(CN5CCN(CCO)CC5)c4)cc3)[nH]c12.O=C(O)C(F)(F)F`, the Inhibition with Plasmodium falciparum [1] is given as 100%; with Plasmodium falciparum [2], 55%; in the test with HepG2 it was 20%.

Turning to `Cc1cccc2nc(-c3cccc(-c4cccc(NC(=O)c5cccnc5Cl)c4)c3)[nH]c12`, the Inhibition came to 97% with Plasmodium falciparum [1], 32% in the test on Plasmodium falciparum [2] and 0% in the test on HepG2.

With `O=C(Nc1cccc(C(F)(F)F)c1)c1cccc(S(=O)(=O)NC2CCN(CC3CCCCC3)C2)c1.O=C(O)C(F)(F)F` (stereo not drawn), the Inhibition in the test on Plasmodium falciparum [1] was 100%; with Plasmodium falciparum [2], 45%; in the test with HepG2 it was 37%.

Turning to `c1ccc(COc2ccc(C3CCCCC3)cc2)nc1`, the Inhibition in the test with Plasmodium falciparum [1] came out at 99%; in the test with Plasmodium falciparum [2] it was 1%; in the test on HepG2, 0%.

Consider `COc1cc2nc(N3CCN(c4nc(N)c5cc(OC)c(OC)cc5n4)CC3)nc(N)c2cc1OC`, for which the Inhibition is on record as 100% in the test on Plasmodium falciparum [1], 99% in the test with Plasmodium falciparum [2] and 13% in the test on HepG2.

As to `CC(Cc1ccc(C(=O)Nc2ccc(CC(C)NCCc3cccc(Cl)c3)cc2)cc1)NCCc1ccc(C(F)(F)F)cc1` (stereo not drawn), the Inhibition in the test with Plasmodium falciparum [1] was determined as 100%; with Plasmodium falciparum [2] it was 88%; in the test on HepG2 it was 98%.

Consider `O=C(NCCCCN1CCC(c2ccc3c(c2OCCN2CCCC2)CCCC3)CC1)c1ccc(-c2ccc(C(F)(F)F)cc2)cc1`, for which the Inhibition with Plasmodium falciparum [1] was 100%; in the test on Plasmodium falciparum [2], 81%; with HepG2 it was 25%.
